Measurements: PubChem BioAssay AID488832 (National Center for Advancing Translational Sciences (NCATS), 2010)
Records with an inconclusive call do not appear. Activity calls are given as the source filed them. Calls follow the shape of the dose curve; as a rule, active = well fitted activation curve with a large enough effect; inconclusive = small, poorly fitted or top-dose-only effect; inactive = no such curve, though single readings can be large or run the other way.

Assay: Confirmation Concentration-Response Assay for Enhancers of SMN2 Splice Variant Expression for Further Probe SAR
Details: HEK293 SMN2 exon7-luciferase splicing reporter, luminescence, 30-36 h; series mostly up to 46.1 µM
Excerpt: NIH Chemical Genomics Center [NCGC] NIH Molecular Libraries Probe Production centers Network [MLPCN] MLPCN Grant: R03 MH084179-01 Assay Submitter (PI): Elliot Androphy NCGC Assay Overview: Spinal muscular atrophy (SMA) is caused by insufficient levels of the survival motor neuron protein SMN. The SMN locus on chromosome 5q13 contains two inverted copies of SMN called SMN1 and SMN2 which are 99% identical at the amino acid level. SMN1 is a fully functional protein and SMN2 skips exon 7 90% of the time. Skipping of exon 7 produces non-functional protein product. 10% of the SMN2 protein includes exon 7 and is fully functional. In the SMA disease state, mutations in the SMN1 locus are the cause of the disease state. Because only 10% of SMN2 is of the fully functional form, it is not sufficient to overcome the deficiency produced by the loss of the SMN1 product. A therapy that either increase the amount of SMN2 product made or to increase the inclusion of exon 7 has been proposed for the treatment of SMA. We have designed an assay to identify small molecules that can increase the amount of functional SMN2 product by appending a luciferase reporter gene after the native SMN2 gene, such that inclusion of exon 7 in the expressed product places the luciferase sequence in frame, thus generating functional luciferase enzyme.
NCGC Assay Protocol Summary: This screen utilizes a luciferase reporter gene assay, combining the promoter with the major portion of the native SMN2 cDNA (exons 1 -7, intron 8 , exon 8 fused to luciferase) stably expressed in HEK293 cells. Compounds that increase luciferase signal presumably enhance expression of the functional SMN2 splice variant. Passaging media contained DMEM w/ glutamax (+phenol red) 10% FCS, 1x pen/strep, 200 ug/ml hygro, 1x sodium pyruvate. Assay media contained DMEM w/ glutamax (-phenol red) 10% FCS, 1x pen strep, 1x pyruvate Sequence, Parameter, Value, Description (1) Cells, 5 uL, 2000 cells/well, 1536 TC treated White solid bottom plate (2) Time, 10-12 hours, 37C 5% CO2 (3) Compound, 23 nl, MLSMR Library (4) Control Compound, 23 nL, Sodium butyrate st 4.5mM (final) conc (5) Time, 30-36 hours, 37C 5% CO2 (6) Reagent, 3 ul, One Glo (TM) from Promega (7) Time, 5-15 minutes, Room temp (8) Detector, Viewlux: luminescent read, 60 second integration, high speed 2x binning Keywords: Spinal muscular atrophy, SMA, SMN2, high throughput screening, MLSMR, MLPCN, NIH Roadmap, qHTS and NCGC
With `O=S(=O)(c1ccccc1)N1CCN(c2nc(-c3ccc(Br)cc3)cs2)CC1` the Potency was “inactive”. With `CN(C)c1cccc(-c2cc(N3CCC(C(N)=O)CC3)ncn2)c1` the Potency was 4.87 µM (active). In the case of `CC(=O)NC1CCN(c2nc(-c3ccc(Br)cc3)cs2)CC1`, the Potency is reported as “inactive”. With `NC(=O)C1CCN(c2nc(-c3ccc(Cl)cc3)cs2)CC1` the Potency was 1.09 µM (active). In the case of `NC(=O)C1CCN(c2ncc(-c3ccc4c(c3)OC(F)(F)O4)s2)CC1`, the Potency is reported as 0.194 µM (active). With `CC(C)Oc1ccc(-c2csc(N3CCC(C(N)=O)CC3)n2)cc1` the Potency was 3.87 µM (active). In the case of `NC(=O)C1CCN(c2ncc(-c3cccc(N4CCCCC4)c3)s2)CC1`, the Potency is reported as 1.09 µM (active). In the case of `O=C(c1ccccc1)N1CCN(c2nc(-c3ccc(Br)cc3)cs2)CC1`, the Potency is reported as “inactive”. For `O=C(Nc1ccccc1)C1CCN(c2nc(-c3ccc(Br)cc3)cs2)CC1`, the Potency was 1.54 µM (active). For `N#Cc1cccc(-c2csc(N3CCC(C(N)=O)CC3)n2)c1`, the Potency was “inactive”. With `NC(=O)C1CCN(c2nccc(-c3ccc4c(c3)OCCCO4)n2)CC1` the Potency was 1.54 µM (active). With `Brc1ccc(-c2csc(N3CCC(c4nn[nH]n4)CC3)n2)cc1` the Potency was 17.3 µM (active). With `CCOC(=O)C1CCN(c2ncc(-c3ccc4c(c3)OCCCO4)s2)CC1` the Potency was 0.0274 µM (active). With `O=C(c1ccco1)N1CCN(c2nc(-c3ccc(Br)cc3)cs2)CC1` the Potency was “inactive”. In the case of `CN(C)c1cccc(-c2cnc(N3CCC(c4ncc[nH]4)CC3)s2)c1`, the Potency is reported as 3.45 µM (active). For `CS(=O)(=O)c1ccc(-c2csc(N3CCC(C(N)=O)CC3)n2)cc1`, the Potency was “inactive”. With `NC(=O)C1CCN(c2nnc(-c3ccc4c(c3)OCCCO4)s2)CC1` the Potency was 0.0972 µM (active). In the case of `Nc1nc(N)c2c(OCC3CCN(Cc4ccccc4F)CC3)cccc2n1`, the Potency is reported as “inactive”. For `NC1CCN(c2nc(-c3ccc(Br)cc3)cs2)CC1`, the Potency was 1.94 µM (active). In the case of `O=C(NCCCCc1ccccc1)C1CCN(c2nc(-c3ccc(Br)cc3)cs2)CC1`, the Potency is reported as “inactive”. In the case of `NC(=O)C1CCN(c2nc(-c3ccc([N+](=O)[O-])cc3)cs2)CC1`, the Potency is reported as 5.47 µM (active). In the case of `COc1ccc(-c2cnc(N3CCC(C(N)=O)CC3)s2)cc1OC`, the Potency is reported as 7.72 µM (active). In the case of `CC(C)(C)c1ccc(-c2csc(N3CCC(C(N)=O)CC3)n2)cc1`, the Potency is reported as 2.74 µM (active). In the case of `CSc1ccc(-c2cnc(N3CCC(C(N)=O)CC3)s2)cc1`, the Potency is reported as 0.031 µM (active). For `CN(C)c1cccc(-c2nc(N3CCC(C(N)=O)CC3)ncc2F)c1`, the Potency was 0.345 µM (active). In the case of `NC(=O)C1CCN(c2nc(-c3cccc4sc5ccccc5c34)cs2)CC1`, the Potency is reported as 13.7 µM (active). For `NC(=O)C1CCN(c2ncc(-c3ccc4c(c3)OCCCO4)s2)CC1`, the Potency was 0.0307 µM (active). With `O=C(O)C1CCN(c2ncc(-c3ccc4c(c3)OCCCO4)s2)CC1` the Potency was 0.0087 µM (active). In the case of `Cc1cnc(N2CCC(C(N)=O)CC2)nc1-c1cccc(N(C)C)c1`, the Potency is reported as “inactive”. With `Cc1ccc(-c2ccnc(N3CCC(C(N)=O)CC3)n2)cc1` the Potency was 0.308 µM (active). In the case of `NC(=O)C1CCN(c2ncc(-c3cccc(N4CCOCC4)c3)s2)CC1`, the Potency is reported as 1.94 µM (active). In the case of `NC(=O)C1CCN(c2nc(-c3ccccc3)cs2)CC1`, the Potency is reported as 3.07 µM (active). With `NC(=O)C1CCN(c2ncc(-c3ccc(Br)cc3)s2)CC1` the Potency was 0.218 µM (active). With `Brc1ccc(-c2csc(N3CCNCC3)n2)cc1` the Potency was “inactive”. In the case of `NC(=O)C1CCN(c2nc(-c3ccc(OC(F)(F)F)cc3)cs2)CC1`, the Potency is reported as 3.07 µM (active). For `CN(C)c1cccc(-c2nccc(N3CCC(C(N)=O)CC3)n2)c1`, the Potency was 12.2 µM (active). In the case of `CS(=O)(=O)N1CCN(c2nc(-c3ccc(Br)cc3)cs2)CC1`, the Potency is reported as “inactive”. With `CN(C)c1cccc(-c2cnc(N3CCC(C(N)=O)CC3)s2)c1` the Potency was 0.0244 µM (active). For `NC(=O)C1CCN(c2ncc(-c3cccc(F)c3)s2)CC1`, the Potency was 1.94 µM (active). With `O=C(O)C1CCN(c2nc(-c3ccc(Br)cc3)cs2)CC1` the Potency was 2.44 µM (active).
